# Laboratory results taken from PubChem BioAssay AID897 (National Center for Advancing Translational Sciences (NCATS), 2007).
# The other results are listed elsewhere or left out. Entries that show only a call come without a potency. Results filed as inconclusive are left out. Activity calls are given as the source filed them. Calls follow the shape of the dose curve; as a rule, active = well fitted inhibition curve with a large enough effect in the main read-out, with a control signal flat (not every such curve was filed as active); inconclusive = small, poorly fitted or top-dose-only effect, or a change in a side signal; inactive = no such curve, though single readings can be large or run the other way.
# Biological target: Caspase-7 (Homo sapiens) (UniProt P55210)
# Sequence (P55210 24-198 limits assumed): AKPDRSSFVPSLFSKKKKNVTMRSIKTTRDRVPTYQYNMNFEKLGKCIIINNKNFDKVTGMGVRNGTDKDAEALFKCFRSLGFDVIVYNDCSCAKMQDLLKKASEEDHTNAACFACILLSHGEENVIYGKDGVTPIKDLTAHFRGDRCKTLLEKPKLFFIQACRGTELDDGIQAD
# Sequence (P55210 207-303 limits assumed): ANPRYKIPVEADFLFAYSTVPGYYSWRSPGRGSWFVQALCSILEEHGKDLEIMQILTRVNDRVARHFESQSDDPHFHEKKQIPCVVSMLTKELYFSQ
# Test: Confirmation Concentration-Response Assay for Allosteric/Competitive Inhibitors of Caspase-7
# Settings: recombinant caspase-7, fluorogenic substrate cleavage; series mostly up to 57.5 µM
# Excerpt: NIH Molecular Libraries Screening Centers Network [MLSCN]
# NIH Chemical Genomics Center [NCGC]
# PI Name: Dr. James Wells,
# Dr. Enrique Perez-Paya, Dr.Janice Williams, Dr. Dennis Wolan, a person
# The caspases (Cysteine Aspartyl Protease) comprise a related family of 14 dimeric proteases that are critical mediators of apoptosis (programmed cell death) and inflammation. The caspases represent an important class of drug targets for stroke, ischemia, cancer and inflammatory diseases. […] One goal of this project was to identify compounds that act as allosteric inhibitors via stabilizing the procaspase form of the enzyme. Previous work in Well's laboratory has shown that such allosteric inhibitors can be identified and these act by binding at the dimer interface of enzyme (Hardy, Lam et al., 2004).
# The biochemical assay was configured using purified caspase 7 at a high enzyme concentration to promote formation of the homodimers and thus facilitate the identification of allosteric inhibitors. […] After initiation of the assay with substrate the plates were rapidly read using an automated robotic system (Kalypsys, Inc.) to maintain consistent timing. […]
# Caspase 7 was prepared in buffer (50 mM HEPES pH 7.5, 50 mM KCl, 200 mM NaCl, 10 mM DTT, 0.1% CHAPS) at a concentration of 66.6 nM and 3 uL was dispensed to all wells using black solid Kalypsys 1536-well plates. […] The plates were then exposed using 405 nm excitation/520 nm emission filters for 4 sec and read at 20 sec intervals for 3 min. […]
# Concentration-response curves were fitted to the data calculated from slope of the linear regression of fluorescent intensity versus time (the rate). The concentration-effect curves were then classified based on curve quality (r2), response magnitude and degree of measured activity. […] Inconclusive compounds had appreciable concentration-dependent effects on both the measured rate and the interpolated basal fluorescence intensity at the start of the reaction but where the basal fluorescent intensity was marginal (e.g. < 10-fold). […]
row,SMILES,Potency
1,Cc1nc2c(C(=O)NCc3ccc4c(c3)OCO4)c[nH]n2c(=O)c1Cc1ccccc1F,inactive
2,N#CC1=C(N)Oc2cc(O)ccc2C1C1CCCCC1 (stereo not drawn),25.1 µM (active)
3,CCN1C(=O)/C(=C2/Sc3ccccc3N2CCCS(=O)(=O)O)SC1=S,inactive
